Tau fibril ThT: qHTS for Inhibitors of Tau Fibril Formation, Thioflavin T Binding. Microtubule-associated protein tau (Homo sapiens), P10636. recombinant tau K18 P301L, heparin-induced fibrillization, ThT fluorescence. Potency, µM (highest dose often 57.4 µM), actives largely listed as inhibitors. 2.1% of 270,000 active. AID 1460, 2008; further: nearly all actives have a fitted effect of over 55% in size
Target sequence (P10636 561-689 P618L limits assumed): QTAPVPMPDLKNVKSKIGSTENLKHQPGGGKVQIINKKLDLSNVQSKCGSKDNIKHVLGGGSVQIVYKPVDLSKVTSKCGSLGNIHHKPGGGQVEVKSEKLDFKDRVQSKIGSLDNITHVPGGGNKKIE
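Using a mix of unlabeled (15 uM) and Alexa 594-labeled (0.24 uM) tau K18 P301L, heparin-triggered fibrillization over 6 hr at 37 C was scored by ThT fluorescence.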
Tau fluor counter: Counterscreen qHTS for Inhibitors of Tau Fibril Formation, Fluorescence Polarization; tau K18 P301L Alexa594 fluorescence, heparin fibrillization; Potency, µM (series often up to 57.7 µM); 0.93% of 280,000 active; further: nearly all actives have a fitted effect of over 55% in size
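Human tau K18 P301L (15 uM unlabeled, 0.24 uM Alexa 594-labeled) in 100 mM sodium acetate pH 7 with 20 uM heparin, 6 hr at 37 C. ThT 30 uM added, 1 hr ambient; Alexa 594 FP and total fluorescence read at 555/632 nm.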
TRb-SRC2 inh: qHTS for Inhibitors of the Interaction of Thyroid Hormone Receptor and Steroid Receptor Coregulator 2 | Thyroid hormone receptor beta (Homo sapiens), P10828 | TRbeta-SRC2 peptide binding, fluorescence polarization; receptor liganded with 1 µM T3 | Potency, µM (highest dose often 106 µM), most hits filed as inhibitors | 0.065% of 280,000 active; further: nearly all actives have a fitted effect of over 50% in size
Target sequence (P10828 whole entry, looked up): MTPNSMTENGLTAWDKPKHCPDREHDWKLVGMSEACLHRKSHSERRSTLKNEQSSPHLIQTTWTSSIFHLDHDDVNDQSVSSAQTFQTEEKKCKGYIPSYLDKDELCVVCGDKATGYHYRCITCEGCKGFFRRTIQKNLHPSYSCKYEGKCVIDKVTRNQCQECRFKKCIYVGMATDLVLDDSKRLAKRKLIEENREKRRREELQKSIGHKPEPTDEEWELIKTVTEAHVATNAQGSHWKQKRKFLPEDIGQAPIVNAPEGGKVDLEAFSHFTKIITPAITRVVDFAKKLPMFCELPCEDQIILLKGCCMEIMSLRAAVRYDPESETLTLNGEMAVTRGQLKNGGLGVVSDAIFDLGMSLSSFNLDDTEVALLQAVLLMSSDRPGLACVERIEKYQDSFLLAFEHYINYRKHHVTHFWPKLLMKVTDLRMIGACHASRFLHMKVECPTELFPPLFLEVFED
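Fluorescence polarization of 20 nM Texas Red SRC2 peptide (20-aa NR interaction domain) bound to 0.6 uM human TRb ligand-binding domain, with 1 uM T3, after 5 hr at ambient temperature; inhibition seen as decreased polarization.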
Tau fibril FP: qHTS for Inhibitors of Tau Fibril Formation, Fluorescence Polarization; Microtubule-associated protein tau (Homo sapiens), P10636; K18 P301L tau heparin fibrillization, Alexa594 FP, 6 h; Potency, µM (top dose mostly 57.7 µM), hits mostly inhibitors; 0.39% of 280,000 active; further: nearly all actives have a fitted effect of over 55% in size
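Recombinant K18 P301L […], labeled with Alexa 594 at 0.24 uM over 15 uM unlabeled; heparin inducer 20 uM final; 37 C, 6 hr; FP endpoint.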
TexasRed fluor: Total Fluorescence Counterscreen for Inhibitors of the Interaction of Thyroid Hormone Receptor and Steroid Receptor Coregulator 2; Potency, µM (series often up to 106 µM); 0.29% of 280,000 active; TRb/SRC2 Texas Red total fluorescence interference; active means well fitted curve in either direction with a large enough effect; inconclusive means small, poorly fitted or top-dose-only effect
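Flags fluorescent or light-absorbing compounds by total fluorescence, S + 2P, at 555 nm excitation and 632 nm emission. Mixture: 20 nM Texas Red SRC2 peptide, 0.6 uM human TRb LBD, 1 uM T3, 5% DMSO; compound exposure 5 h at ambient temperature.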
A number is an active result; [ ] = remark or other dose. A selection: hits, their analogues and other compounds. The true share with any hit is near 3%. Unless noted, the call rests on the fitted dose curve; in most records, active means well fitted curve in the direction sought with a large enough effect; inconclusive means small, poorly fitted or top-dose-only effect, or another doubt; inactive means no such curve, though single readings can be large; an effect the other way counts as inactive or inconclusive.

CCOc1ccc(N=Nc2c(=O)[nH]n3c(=O)c4c([nH]c23)CCCC4)cc1 was read as Tau fibril ThT 1.8µM, Tau fluor counter inconclusive, TRb-SRC2 inh inactive, Tau fibril FP inactive and TexasRed fluor inactive.
Screening O=C1/C(=C\c2ccco2)SC(=S)N1c1ccc(O)cc1 returned Tau fibril ThT 17.8µM, Tau fluor counter inconclusive, TRb-SRC2 inh inactive, Tau fibril FP inactive and TexasRed fluor inactive.
Screening O=C(N/N=C\c1ccc(-c2ccccc2[N+](=O)[O-])o1)C1COc2cc3ccccc3cc2O1 (configuration not stated) returned Tau fibril ThT 11.2µM, Tau fluor counter inconclusive, TRb-SRC2 inh inactive, Tau fibril FP inconclusive and TexasRed fluor inactive.
`N#CC1=C(N)N(c2ccc(F)cc2)C2=C(C1c1ccc(O)cc1)S(=O)(=O)CC2` (configuration not stated) gave Tau fibril ThT 15.8µM, Tau fluor counter inconclusive, TRb-SRC2 inh inconclusive, Tau fibril FP inconclusive and TexasRed fluor 44.7µM[fluorescent].
Screening Cn1cccc1/C=C1\SC(=S)N(Nc2ccccc2)C1=O returned Tau fibril ThT 3.55µM, Tau fluor counter inconclusive, TRb-SRC2 inh inactive, Tau fibril FP inactive and TexasRed fluor inactive.
Screening CC(=O)c1cccc(NC(=S)Nc2ccn(Cc3cccc4ccccc34)n2)c1 returned Tau fibril ThT inactive, Tau fluor counter inactive, TRb-SRC2 inh inactive, Tau fibril FP inconclusive and TexasRed fluor inactive.
`Cc1cccc(C2C3=C(Nc4[nH]n(-c5ccccc5)c(=O)c42)c2ccccc2C3=O)c1` (configuration not stated) gave Tau fibril ThT 15.8µM, Tau fluor counter inconclusive, TRb-SRC2 inh inactive, Tau fibril FP inactive and TexasRed fluor inactive.
COC(=O)c1ccc2c(c1O)C(=O)c1ccccc1C2=O was read as Tau fibril ThT 5.62µM, Tau fluor counter inconclusive, TRb-SRC2 inh inactive, Tau fibril FP inactive and TexasRed fluor inactive.
Screening NC(N)=NCCC[C@H](NC(=O)c1ccccc1)C(=O)Nc1ccc([N+](=O)[O-])cc1 returned TRb-SRC2 inh inactive and TexasRed fluor inactive.
For NC(C(=O)O)(c1ccc(P(=O)(O)O)cc1)C1CC1 (configuration not stated) the results were Tau fibril ThT inactive, Tau fluor counter inactive, TRb-SRC2 inh inactive, Tau fibril FP inactive and TexasRed fluor inactive.
`O=C1SC(Nc2ccc(Cl)cc2)C(=O)N1Cc1ccccc1` (configuration not stated) gave Tau fibril ThT inactive, Tau fluor counter inconclusive, TRb-SRC2 inh inactive, Tau fibril FP inconclusive and TexasRed fluor 0.0032µM[quencher].
For COc1ccc(CCNC(=O)Cn2c(=O)c3cccn3c3ccc(F)cc32)cc1OC the results were Tau fibril ThT inconclusive, Tau fluor counter inactive, TRb-SRC2 inh inactive, Tau fibril FP inactive and TexasRed fluor inactive.
O=C(O)C1CC=CC2CCN(C3CC3)C(=O)C21 (configuration not stated) was read as TRb-SRC2 inh inactive and TexasRed fluor inactive.
Screening CCOC(=O)c1ccc(NC(=O)CC2Nc3cccc4cccc(c34)NC2=O)cc1 (configuration not stated) returned Tau fibril ThT 13µM, Tau fluor counter 8.9µM[quencher], TRb-SRC2 inh inactive, Tau fibril FP inconclusive and TexasRed fluor inconclusive.
Screening COC(=O)[C@H]1[C@H]2C[C@@H]3c4[nH]c5cc(OC)ccc5c4CCN3C[C@H]2C[C@@H](OC(=O)c2cc(OC)c(OC)c(OC)c2)[C@@H]1OC returned Tau fibril ThT inconclusive, Tau fluor counter 13µM[quencher], TRb-SRC2 inh inactive, Tau fibril FP inactive and TexasRed fluor inactive.
`COc1ccccc1Nc1nc(NCC(C)C)nc(N)c1[N+](=O)[O-]` gave Tau fibril ThT inconclusive, Tau fluor counter inconclusive, TRb-SRC2 inh inactive, Tau fibril FP inactive and TexasRed fluor inactive.
CCC(=O)N1CCc2cc(S(=O)(=O)NC(C(=O)NCCc3ccc(Cl)cc3)C(C)C)ccc21 (configuration not stated) was read as Tau fibril ThT inactive, Tau fluor counter inactive, TRb-SRC2 inh inactive, Tau fibril FP inactive and TexasRed fluor inactive.
`COc1cc(C(=O)NCCSc2c(C)[nH]c3ccccc23)cc(OC)c1OC` gave Tau fibril ThT inconclusive, Tau fluor counter 25µM[quencher], TRb-SRC2 inh inactive, Tau fibril FP inactive and TexasRed fluor inactive.
For CC/C(C)=N\Nc1nc(-c2cc3cc(OC)ccc3oc2=O)cs1 the results were Tau fibril ThT 22µM, Tau fluor counter 18µM[quencher], TRb-SRC2 inh inactive, Tau fibril FP inconclusive and TexasRed fluor inactive.
For Cc1ccc(C(=O)/C=C/c2c[nH]c3ccccc23)cc1 the results were Tau fibril ThT inconclusive, Tau fluor counter 14.1µM[quencher], TRb-SRC2 inh inactive, Tau fibril FP inactive and TexasRed fluor inactive.
Screening COc1ccc(C(=O)Nc2ccc(OCC(F)(F)C(F)F)c(C(F)(F)F)c2)cc1OC returned Tau fibril ThT inactive, Tau fluor counter inconclusive, TRb-SRC2 inh inactive, Tau fibril FP 22µM and TexasRed fluor inactive.
COc1ccc2c(c1)-c1nc(NC(=O)c3ccc(Cl)cc3)sc1CC2 was read as Tau fibril ThT inactive, Tau fluor counter inactive, TRb-SRC2 inh inactive, Tau fibril FP inactive and TexasRed fluor inactive.
`O=C(COC(=O)c1cc(-c2ccccc2)nc2ccccc12)Nc1ccc2c(c1)OCO2` gave Tau fibril ThT inactive, Tau fluor counter inconclusive, TRb-SRC2 inh inactive, Tau fibril FP inconclusive and TexasRed fluor inactive.
For O=C1c2cccc(O)c2C(=O)c2c(O)cccc21 the results were Tau fibril ThT inconclusive, Tau fluor counter inconclusive, TRb-SRC2 inh inactive, Tau fibril FP inactive and TexasRed fluor inactive.
Screening COc1ccc(-c2oc3ncn4nc(COc5cccc(C)c5C)nc4c3c2-c2ccc(OC)cc2)cc1 returned Tau fibril ThT inactive, Tau fluor counter inactive, TRb-SRC2 inh inactive, Tau fibril FP inactive and TexasRed fluor inactive.
O=C(CCCN1C(=O)/C(=C/c2cccs2)SC1=S)Nc1ccc(O)c(C(=O)O)c1 was read as Tau fibril ThT 8.91µM, Tau fluor counter inconclusive, TRb-SRC2 inh inactive, Tau fibril FP inactive and TexasRed fluor inactive.
For O=C(O)c1ccc(N2C(=O)/C(=C/C=C/c3ccccc3)SC2=S)cc1 the results were Tau fibril ThT inconclusive, Tau fluor counter inactive, TRb-SRC2 inh inactive, Tau fibril FP inactive and TexasRed fluor inactive.
COc1ccc2c(c1)Cc1sc(NC(=O)c3ccccc3)nc1-2 was read as Tau fibril ThT inconclusive, Tau fluor counter inconclusive, TRb-SRC2 inh inactive, Tau fibril FP inactive and TexasRed fluor inactive.
COc1ccccc1Nc1nc(-c2cccs2)cs1 was read as Tau fibril ThT 14.1µM, Tau fluor counter inconclusive, TRb-SRC2 inh inactive, Tau fibril FP inactive and TexasRed fluor inactive.

Assay outcomes from PubChem.
